One assay has as its target Albumin (Bos taurus) (UniProt P02769). Description: compounds binding labelled BSA control protein – biochemical, small-molecule microarray, Alexa647 label, 635/667 nm fluorescence, artefact control for SMM control protein annotation, profiling panel (AID 1118).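 Further: score merges 667 nm emission intensity and signal-to-noise per printed compound spot.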 To be noted: BSA-A647 binding, fluorescence 635 nm, higher = more signal.
Assay [1] in a line: probe aXIP binding to arrayed compounds – biochemical, NeuroSMM set, 635/667 nm fluorescence, primary screen (AID 1119).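 Further: probe is the protein aXip251-270 applied at 1 µg/mL to compound-printed slides; binding of probe to printed compounds measured as 667 nm fluorescence plus signal to noise.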 The settings on record: small-molecule microarray, higher = more signal, called active from +8 up or from −8 down.
Assay [2] in a line: probe aNOTCH3 binding on compound microarray – biochemical, small-molecule microarray, 635/667 nm fluorescence, primary screen (AID 1120).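 Further: probe is a biotin-tagged antibody raised against NOTCH3 rather than NOTCH3 protein; score merges spot fluorescence near 667 nm with spot signal to noise.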 The settings on record: higher = more signal.
Assay [3] is described as follows: probe aNOTCH2 binding on compound microarray – biochemical, small-molecule microarray, 635/667 nm fluorescence, primary screen (AID 1121).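 Further: score merges feature fluorescence read at 667 nm with its signal to noise.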 The settings on record: higher = more signal.
The target of assay [4] is Carbonic anhydrase 2 (Homo sapiens) (UniProt P00918). Kind of assay: compounds binding carbonic anhydrase 2 – biochemical, small-molecule microarray, Alexa647-labelled CAII, profiling panel (AID 1122). The settings on record: CAII-A647 binding fluorescence, higher = more signal.
Assay [5] can be described thus: COS7 lysate on small-molecule microarray, probe aHis, 635 nm (AID 1123).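 Further: z-score combines 667nm fluorescence intensity with signal-to-noise per printed compound spot.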 To be noted: COS7 cell lysate, fluorescence, higher = more signal.
A short description of assay [6]: probe aLAP1 signal on lysate-treated microarray – cell lysate, small-molecule microarray, COS7 lysate, primary screen (AID 1124).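 Further: lysate comes from COS7 cells expressing LAP1 and is applied at 0.3 µg/mL; score merges spot fluorescence near 667 nm with signal-to-noise over triplicate slides.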 To be noted: probe aLAP1, fluorescence, higher = more signal.
For another assay, the system named is Sam68 (KHDRBS1). Kind of assay: compounds binding KHDRBS1 protein – biochemical, small-molecule microarray, 635 nm fluorescence, primary screen (AID 1125).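 Further: score merges 667 nm channel intensity with signal to noise over triplicate slides.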 The settings on record: higher = more signal.
Assay [7] deals with Chordin-like protein 2 (CHRDL2). Description: compounds binding chordin-like 2 – biochemical, small-molecule microarray, 635 nm fluorescence, primary screen (AID 1126).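 Further: printed compound slides probed with Chrdl2 protein at 4 µg/mL for 1 h at 4 C; score merges 667 nm emission intensity with signal to noise over three replicate slides.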 The settings on record: fluorescence 635 nm, higher = more signal.
In assay [8] the target is Concanavalin-A (Canavalia ensiformis) (UniProt P02866). Kind of assay: compounds binding concanavalin A lectin – biochemical, small-molecule microarray, Alexa647 label, 635 nm, artefact control for SMM control protein annotation, primary screen (AID 1127).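 Further: z combines 667 nm emission intensity with signal-to-noise across three replicate slides.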 To be noted: ConA-A647 binding fluorescence, higher = more signal.

The source made the active and inactive calls.

Albumin (Bos taurus), sequence (P02769 whole entry, looked up): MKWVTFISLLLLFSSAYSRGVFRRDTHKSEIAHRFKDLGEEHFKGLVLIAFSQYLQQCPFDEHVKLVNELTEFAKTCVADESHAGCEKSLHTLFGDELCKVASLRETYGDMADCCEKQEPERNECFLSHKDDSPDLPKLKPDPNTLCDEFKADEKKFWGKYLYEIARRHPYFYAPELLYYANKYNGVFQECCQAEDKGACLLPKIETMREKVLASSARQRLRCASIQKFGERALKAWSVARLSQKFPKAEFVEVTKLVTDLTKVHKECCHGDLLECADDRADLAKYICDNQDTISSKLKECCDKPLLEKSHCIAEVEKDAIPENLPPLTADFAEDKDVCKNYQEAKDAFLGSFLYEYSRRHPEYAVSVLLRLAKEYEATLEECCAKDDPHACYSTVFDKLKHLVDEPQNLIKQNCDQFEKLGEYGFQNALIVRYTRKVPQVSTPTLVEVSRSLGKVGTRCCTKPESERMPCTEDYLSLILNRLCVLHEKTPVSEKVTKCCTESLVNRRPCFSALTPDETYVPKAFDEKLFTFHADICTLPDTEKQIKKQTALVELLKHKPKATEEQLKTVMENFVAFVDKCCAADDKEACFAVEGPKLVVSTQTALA
Concanavalin-A (Canavalia ensiformis), sequence (P02866 whole entry, looked up): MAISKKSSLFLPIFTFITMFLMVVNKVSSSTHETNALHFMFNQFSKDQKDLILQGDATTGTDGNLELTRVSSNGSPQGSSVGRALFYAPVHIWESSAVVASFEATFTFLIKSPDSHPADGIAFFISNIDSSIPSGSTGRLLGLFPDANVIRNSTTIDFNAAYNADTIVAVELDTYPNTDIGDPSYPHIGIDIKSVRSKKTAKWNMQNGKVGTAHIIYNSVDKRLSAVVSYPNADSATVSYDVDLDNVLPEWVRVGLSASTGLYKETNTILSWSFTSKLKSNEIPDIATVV

In the case of `CC(C)=CCCC(C)=CCON=C1C[C@@H](O)[C@@H](O)[C@@H]2[C@@H]3C(=O)N(Cc4ccccc4)C(=O)[C@@H]3CC[C@H]12`, the composite z-score was 0.188 with Albumin (Bos taurus); 0.0493 in assay [2]; -0.175 in assay [3]; 0.754 in assay [4]; 1.26 in assay [5]; 0.146 in [6]. In addition, the values for the composite z-score (with Sam68 (KHDRBS1); in [7]; in [8]) were 1.29, 0.955 and 0.541, respectively. The composite Z-score in assay [1] was 0.4 (inactive).
As for `CCOC(=O)CCN1C(=O)[C@H]2[C@H]3[C@H](O)[C@H](O)CC(=NOCc4ccccc4)[C@H]3CC[C@H]2C1=O`, the composite z-score with Albumin (Bos taurus) was -0.271; in assay [2], 0.191; in assay [3], -0.0467; in [4], -0.19; in [5] it was 0.343; in assay [6] it was -0.27. The values for the composite z-score (in the assay with Sam68 (KHDRBS1); in [7]; in assay [8]) were 0.152, 0.578 and -0.477, respectively. Further, in [1], the composite Z-score was 0.119 (inactive).
In the case of `CCC=CCCC(OC(=O)c1ccc(Br)cc1)C1=CCCCC1=O` (stereo not given), the composite z-score with Albumin (Bos taurus) is 0.231; in assay [2] it was 0.0836; in assay [3], -0.102; in [4], 0.696; in assay [5], 0.678; in [6] it was 0.0079. Also, the composite z-score in the assay with Sam68 (KHDRBS1) was 0.776; in assay [7] it was 1.02; in [8], -0.297. For the same molecule, the composite Z-score in assay [1] is -0.0549 (inactive).
As to `CCOC(=O)C1=NO[C@@]2(C=C(Br)C3(OCCCO3)[C@H]3O[C@H]32)C1`, the composite z-score in the assay with Albumin (Bos taurus) is -1.04; in assay [2], 0.0962; in [3] it was -0.14; in assay [4] it was 0.486; in assay [5], 0.336; in assay [6], -0.145. Further, the composite z-score was -0.268 in the assay with Sam68 (KHDRBS1), 1.52 in assay [7] and 0.313 in assay [8]. In assay [1], the composite Z-score was 0.44 (inactive).
`O=C1CCCC(C2=CCCCC2=O)C1` (stereo not given): the composite z-score is -0.599 in the assay with Albumin (Bos taurus); 0.152 in assay [2]; -0.112 in assay [3]; -0.139 in [4]; 0.0016 in assay [5]; 0.0781 in [6]. The composite z-score in the assay with Sam68 (KHDRBS1) is -0.532; in assay [7], 1.06; in [8], -0.719. Also, the composite Z-score in assay [1] was 0.675 (inactive).
For `O=c1n(-c2ccccc2)c(=O)n2n1CC[C@@H]1C(=NOCc3ccccc3)[C@H]3O[C@H]3[C@@H](O)[C@@H]12`, the composite z-score with Albumin (Bos taurus) is -0.101; in assay [2] it was -0.179; in assay [3], -0.189; in assay [4], 0.745; in assay [5], -0.539; in assay [6], -0.289. Further, the composite z-score in the assay with Sam68 (KHDRBS1) was -0.712; in assay [7], -0.0034; in [8] it was -0.073. In addition, the composite Z-score in assay [1] was 0.371 (inactive).
In the case of `O=C1[C@H]2[C@H]3[C@H](O)[C@H](O)CC(=NOCc4ccccc4)[C@@H]3CC[C@H]2C(=O)N1Cc1ccc2c(c1)OCO2`, the composite z-score in the assay with Albumin (Bos taurus) was 0.0462; in [2], 0.0306; in [3], -0.0131; in [4], 0.618; in assay [5], -0.0974; in [6], -0.0389. In addition, the composite z-score with Sam68 (KHDRBS1) is -0.0391; in assay [7], 0.124; in [8], -0.0139. In addition, in assay [1], the composite Z-score is 0.0289 (inactive).
`O=C1[C@H]2[C@H]3[C@H](O)[C@H](O)CC(=NOC[C@@H](O)COCc4ccco4)[C@H]3CC[C@H]2C(=O)N1c1ccc(F)cc1F`: the composite z-score in the assay with Albumin (Bos taurus) is -0.0108; in [2], -0.291; in assay [3], -0.146; in assay [4], 0.823; in [5] it was -0.823; in assay [6], 0.0839. For the same molecule, the composite z-score in the assay on Sam68 (KHDRBS1) was -1.25; in [7] it was -0.48; in assay [8], -1.03. Moreover, the composite Z-score in [1] is -0.214 (inactive).
Consider `CO[C@H]1COC(=O)CC=C[C@H](C)[C@@H](OC)COC(=O)[C@H](C)COC(=O)CC=C[C@@H]1C`, for which the composite z-score was -1.2 in the assay with Albumin (Bos taurus); 0.0306 in assay [2]; -0.133 in [3]; -0.425 in assay [4]; -0.552 in assay [5]; 0.975 in [6]. Further, the figures for the composite z-score (with Sam68 (KHDRBS1); in assay [7]; in assay [8]) were -0.106, 1.43 and -0.55, respectively. The composite Z-score in assay [1] was 0.559 (inactive).
On to `Cc1cc2c(nc1C)CCCCN2CC(C)ON=C1[C@H]2CCn3c(=O)n(-c4ccccc4)c(=O)n3[C@H]2[C@H](O)[C@@H]2O[C@H]12` (stereo not given in full), for which the composite z-score with Albumin (Bos taurus) was 0.762; in [2], 0.0562; in assay [3] it was -0.117; in assay [4], 0.435; in [5], 0.812; in [6], 0.0072. In addition, the composite z-score was 0.573 with Sam68 (KHDRBS1), 0.373 in assay [7] and -0.765 in assay [8]. For the same molecule, the composite Z-score in assay [1] was -0.343 (inactive).
In the case of `COc1ccc(COC(=O)NN=C2C[C@@H](O)[C@@H](O)[C@@H]3[C@@H]4C(=O)N(c5ccc(F)cc5F)C(=O)[C@@H]4CC[C@H]23)cc1`, the composite z-score in the assay with Albumin (Bos taurus) was 0.446; in assay [2] it was 0.0961; in assay [3], -0.157; in assay [4], -0.0507; in assay [5], -0.181; in assay [6], 0.0054. For the same molecule, the composite z-score with Sam68 (KHDRBS1) is -0.169; in [7] it was -0.293; in [8] it was 0.0493. Also, the composite Z-score in [1] is 3.84 (inactive).
On to `O=C1[C@H]2[C@H]3[C@H](O)[C@H](O)CC(=NOC[C@@H](O)COCc4ccco4)[C@H]3CC[C@H]2C(=O)N1C[C@@H]1CCCO1`, for which the composite z-score in the assay with Albumin (Bos taurus) is -0.483; in assay [2], -0.0976; in assay [3], -0.208; in assay [4], -0.237; in assay [5], -0.736; in assay [6], -0.353. Further, the composite z-score is 0.293 with Sam68 (KHDRBS1), 1.38 in [7] and -0.294 in assay [8]. The composite Z-score in [1] was 0.382 (inactive).
In the case of `CON=C1[C@H]2CCn3c(=O)n(-c4ccccc4)c(=O)n3[C@H]2[C@H](O)[C@@H]2O[C@H]12`, the composite z-score was 0.103 with Albumin (Bos taurus); -0.0006 in [2]; -0.121 in assay [3]; 0.0479 in [4]; -0.364 in [5]; 0.0879 in [6]. The results for the composite z-score (in the assay on Sam68 (KHDRBS1); in [7]; in assay [8]) were 0.689, 0.501 and 0.217, respectively. For the same molecule, the composite Z-score in assay [1] is 0.119 (inactive).
In the case of `COc1ccc(O[C@H]2C=C[C@@H](c3ccccc3)O[C@@H]2CON=CC[C@@H]2C=C[C@H](OC(C)=O)[C@@H](COC(C)=O)O2)cc1`, the composite z-score is 0.779 in the assay with Albumin (Bos taurus); 0.0893 in assay [2]; -0.145 in [3]; -0.198 in [4]; -0.478 in [5]; 0.221 in assay [6]. For the same molecule, the values for the composite z-score (in the assay on Sam68 (KHDRBS1); in assay [7]; in [8]) were -0.176, 0.366 and 0.543, respectively. For the same molecule, the composite Z-score in assay [1] is 0.112 (inactive).
Consider `CO[C@H]1COC(=O)[C@H](C)NC(=O)[C@@H](C)COC(=O)[C@H]2CCCN2C(=O)CC=C[C@H]1C`, for which the composite z-score with Albumin (Bos taurus) was -0.74; in [2], -0.178; in assay [3], -0.148; in assay [4] it was -0.273; in [5], -0.414; in assay [6], -0.0354. The composite z-score in the assay with Sam68 (KHDRBS1) is 0.476; in assay [7] it was 1.17; in assay [8] it was -0.229. Further, the composite Z-score in [1] is -0.533 (inactive).
With `CCc1cc2c(nc1CC)CCN(CCC(C)=NO[C@H](C)c1cn([C@H](CO)Cc3ccccc3)nn1)C2`, the composite z-score was 0.867 with Albumin (Bos taurus); 0.189 in [2]; -0.101 in [3]; 0.0934 in assay [4]; 0.287 in assay [5]; 0.022 in assay [6]. Also, the composite z-score with Sam68 (KHDRBS1) was 0.708; in [7], 0.357; in assay [8], -0.0875. In addition, in assay [1], the composite Z-score was -0.51 (inactive).
For the molecule `Cc1cc2c(c(=O)o1)[C@@H](O)[C@H]1O[C@H]1C2=O`, the composite z-score was -0.293 in the assay with Albumin (Bos taurus); -0.0744 in assay [2]; -0.132 in [3]; -0.131 in assay [4]; -0.243 in assay [5]; -0.108 in assay [6]. The composite z-score was determined as 0.568 in the assay with Sam68 (KHDRBS1), 0.705 in assay [7] and 0.358 in assay [8]. Moreover, the composite Z-score in [1] was -0.0055 (inactive).

These data come from PubChem BioAssay.
